Experimental findings from PubChem BioAssay (Tox21) are described below.

The target of test [1] is Luciferin 4-monooxygenase (Photinus pyralis) (UniProt P08659). As to the kind of experiment: qHTS assay to identify small molecule inhibitors of firefly luciferase (AID 1224835). Also: nearly all actives have a fitted effect of over 25% in size. Also: potency is read from the fitted curve at half-maximal effect. The method, boiled down:
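Quantitative HTS format; KM concentrations of both substrates. Purified P. pyralis FLuc activity quantified from luminescence images.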
On the technique in general: Quantitative high-throughput screening tests each substance at several concentrations.

Test [2] is described as follows: qHTS assay to identify small molecule agonists of the constitutive androstane receptor (CAR) signaling pathway - cell viability counter screen (AID 1224836). Also: series mostly up to about 92 µM; nearly all actives have a fitted effect of over 45% in size. A digest of the protocol:
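HepG2-CYP2B6-hCAR, 2500 cells/well, 4 h pre-incubation; cpd 15 conc + PK11195 0.75 uM final; 23 h, 37 C/5% CO2; CellTiter-Fluor, fluorescence.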

Test [3] is described as follows: qHTS assay to identify small molecule antagonists of the constitutive androstane receptor (CAR) signaling pathway - cell viability counter screen (AID 1224837). Also: series mostly up to about 92 µM; nearly all actives have a fitted effect of over 45% in size. A digest of the protocol:
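HepG2-CYP2B6-hCAR cells, 2500/well, 4 hr pre-incubation; compound titration, 15 conc.; CITCO 50 nM final; 23 hr, 37 C/5% CO2; CellTiter-Fluor, fluorescence intensity.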

The target in test [4] is Nuclear receptor subfamily 1 group I member 3 (Homo sapiens) (UniProt Q14994). As to the kind of experiment: qHTS assay to identify small molecule antagonists of the constitutive androstane receptor (CAR) signaling pathway (AID 1224838).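 Also: HepG2 cells stably expressing hCAR with CYP2B6 luciferase reporter stimulated by CITCO; nearly all actives have a fitted effect of over 40% in size.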 A digest of the protocol:
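HepG2-CYP2B6-hCAR cells; 4 h pre-incubation; cpd (15 conc) + CITCO 50 nM final; 24 h, 37 C/5% CO2; ONE-Glo, luminescence.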

For test [5] the target is unchanged. Nature of the test: qHTS assay to identify small molecule agonists of the constitutive androstane receptor (CAR) signaling pathway (AID 1224839). Also: nearly all actives have a fitted effect of over 15% in size. Also: potency is read from the fitted curve at half-maximal effect.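 As to activation: HepG2 cells stably carrying human CAR and a CYP2B6 luciferase reporter; series mostly up to about 92 µM.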 The method, boiled down:
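HepG2-CYP2B6-hCAR cells, 2500/well, 4 h pre-incubation; compounds 15 conc.; PK11195 0.75 uM final; 24 h, 37 C/5% CO2; ONE-Glo luciferase read.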

Test [6] in a line: qHTS assay to identify small molecule antagonists of the estrogen related receptor signaling pathway with the pleiotropic PPARgamma coactivator (PGC) from Tox21 10K library - cell viability counter screen (AID 1224840; active = well fitted cell-killing curve with a large enough effect in the repeat runs, not every such curve was filed as active; also: nearly all actives have a fitted effect of over 40% in size). The method, boiled down:
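PGC/ERR cells, 2,000/well; 6 h pre-incubation 37 C/5% CO2; cpd in DMSO via pin tool; 17.5 h 37 C; CellTiter-Fluor, 30 min; fluorescence.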

A short description of test [7]: qHTS assay to identify small molecule antagonists of the estrogen related receptor signaling pathway with the pleiotropic PPARgamma coactivator (PGC) from Tox21 10K library (AID 1224841; call rule not given here; also: series mostly up to about 92 µM; actives are mostly falling curves and most rising ones were filed inactive; nearly all actives have a fitted effect of over 50% in size). The method, boiled down:
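PGC/ERR cell line, 2,000 cells/well; 6 h pre-incubation 37 C/5% CO2; compounds (DMSO) pinned in; 18 h, 37 C; One-Glo, 30 min RT; luminescence.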

Test [8] can be described thus: qHTS assay to identify small molecule agonists of the estrogen related receptor signaling pathway with the pleiotropic PPARgamma coactivator (PGC) from Tox21 10K library (AID 1224842). Also: nearly all actives have a fitted effect of over 15% in size. A digest of the protocol: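 PGC/ERR reporter cells (NTP line) were seeded 2,000 per well, rested 6 h at 37 C/5% CO2, then pin-dosed with compounds in DMSO for 18 h at 37 C; luciferase read by One-Glo luminescence after 30 min at room temperature.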

The target in test [9] is Thyrotropin receptor (Homo sapiens) (UniProt P16473). As to the kind of experiment: qHTS assay to identify small molecule agonists of the thyroid stimulating hormone receptor (TSHR) signaling pathway (AID 1224843; calls by dose curve; also: nearly all actives have a fitted effect of over 45% in size). The method, boiled down: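 Cell line HEK293 with TSHR; density 800/well. Exposure 30 min RT. Readout HTRF cAMP (cAMP-d2/anti-cAMP-cryptate), 1 h RT before reading.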
Thyrotropin receptor (Homo sapiens), sequence (P16473 whole entry, looked up): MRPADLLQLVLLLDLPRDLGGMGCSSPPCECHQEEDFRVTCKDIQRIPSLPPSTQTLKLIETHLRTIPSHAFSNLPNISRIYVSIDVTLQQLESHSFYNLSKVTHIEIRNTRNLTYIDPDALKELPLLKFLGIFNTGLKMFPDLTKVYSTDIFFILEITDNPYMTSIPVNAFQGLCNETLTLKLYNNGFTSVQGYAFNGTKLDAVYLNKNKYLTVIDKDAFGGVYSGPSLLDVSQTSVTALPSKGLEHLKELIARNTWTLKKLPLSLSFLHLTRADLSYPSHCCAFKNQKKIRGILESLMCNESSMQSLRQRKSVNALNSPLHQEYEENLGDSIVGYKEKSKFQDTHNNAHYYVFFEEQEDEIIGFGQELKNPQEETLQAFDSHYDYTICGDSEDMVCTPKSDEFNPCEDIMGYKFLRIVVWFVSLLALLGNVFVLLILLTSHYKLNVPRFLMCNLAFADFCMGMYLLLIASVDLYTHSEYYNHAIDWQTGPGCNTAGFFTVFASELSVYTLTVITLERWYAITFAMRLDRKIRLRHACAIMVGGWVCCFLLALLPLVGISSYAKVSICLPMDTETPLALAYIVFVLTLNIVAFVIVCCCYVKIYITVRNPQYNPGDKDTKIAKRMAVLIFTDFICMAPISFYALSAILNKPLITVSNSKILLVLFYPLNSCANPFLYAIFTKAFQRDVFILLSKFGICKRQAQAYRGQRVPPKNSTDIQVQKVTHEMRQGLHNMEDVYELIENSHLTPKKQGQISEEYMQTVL

Test [10] is described as follows: qHTS assay to identify small molecule agonists of the hypoxia (HIF-1) signaling pathway - cell viability counter screen (AID 1224844; calls by dose curve; also: nearly all actives have a fitted effect of over 50% in size). A digest of the protocol: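 ME-180 HRE-bla cells, 2,000/well, 0.5% dialyzed FBS; 5 hr settle, 17 hr compound at 37C/5% CO2; CCF4-AM reporter read first, then CellTiter-Glo luminescence after 30 min RT.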
Test [11] is described as follows: qHTS assay to identify small molecule agonists of H2AX (AID 1224845; active = well fitted activation curve with a large enough effect in the signal ratio in the repeat runs, not every such curve was filed as active; the % refers to the signal ratio). The method, boiled down: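 Wild-type CHO-K1 cells plated overnight, then exposed 3 hr at 37C to compounds at 15 concentrations (0.76% DMSO). Lysed, then HTRF anti-pH2AX(S139)-cryptate/anti-H2AX-d2 detection after 24 hr at room temperature; emissions 665 and 620 nm.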
Test [12] can be described thus: qHTS assay to identify small molecule agonists of the hypoxia (HIF-1) signaling pathway (AID 1224846; active = well fitted activation curve with a large enough effect in the signal ratio in the repeat runs, not every such curve was filed as active; the % refers to the signal ratio). The method, boiled down: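 Cell line: CellSensor HRE-bla ME-180; 2,000 cells/well; 0.5% dialyzed FBS; 5 h preincubation; DMSO compound pin transfer; 17 h, 37C, 5% CO2; CCF4-AM added; bla FRET signal scored for activation.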
Test [13] can be described thus: qHTS assay to identify small molecule agonists of H2AX - cell viability counter screen (AID 1224847; calls by dose curve; also: top concentration of the series differs between compounds; nearly all actives have a fitted effect of over 30% in size). A digest of the protocol:
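Cells plated first: CHO-K1, 1000 per well in 10% FBS medium, incubated overnight at 37C. Then 15-point compound titration added (final DMSO 0.76%) for 3 hr. Finally CellTiter-Glo added and luminescence read.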

Test [14] in a line: qHTS assay to identify small molecule antagonists of the estrogen related receptor (ERR) signaling pathway from Tox21 library (AID 1224848). Also: nearly all actives have a fitted effect of over 50% in size. The method, boiled down:
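Screening used an ERR reporter line supplied by NTP, exposed for 18 h at 37 C to library compounds delivered in DMSO. Signal was luciferase luminescence developed with ONE-Glo at room temperature for 30 min.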

Test [15] can be described thus: qHTS assay to identify small molecule agonists of the estrogen related receptor (ERR) signaling pathway from Tox21 library (AID 1224849; calls by dose curve; also: nearly all actives have a fitted effect of over 15% in size). The method, boiled down: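 ERR cells, 6 h pre-incubation 37 C/5% CO2; cpd in DMSO pinned; 18 h 37 C; ONE-Glo added, 30 min RT; luminescence read. Agonist mode, qHTS.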
Test [16] in a line: qHTS RealTime-Glo MT Cell Viability Assay in HepG2 cells - 24 hour (AID 1224867). Also: nearly all actives have a fitted effect of over 50% in size. The method, boiled down: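 Tox21 10K library screened in qHTS format on HepG2 cells carrying RealTime-Glo reagents. Compounds were added after a 5 h preincubation, and the luminescent signal from continuous culture was measured repeatedly during 40 h treatment.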
Test [17] in a line: qHTS RealTime-Glo MT Cell Viability Assay in HEK293 cells - 32 hour (AID 1224868). A digest of the protocol:
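Luminescence generated by NanoLuc from substrate produced by living HEK293 cells served as the viability signal. Each value reflects the reading at its stated time point during continuous 40 h compound exposure at 37 C.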

Test [18] is described as follows: A CellTox Green Cytotoxicity Assay to monitor cytotoxicity in HEK293 cells - 0 hour (AID 1224869). Also: nearly all actives have a fitted effect of over 50% in size. The method, boiled down:
(§1)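 Nonlytic real-time cytotoxicity: HEK293 + CellTox Green reagent plated, 5 h preincubation, pintool compound addition (23 nL in DMSO), 37 C for 40 h, fluorescence measured at successive time points.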

The nature of test [19]: qHTS RealTime-Glo MT Cell Viability Assay in HepG2 cells - 40 hour (AID 1224870). Also: nearly all actives have a fitted effect of over 50% in size. The method, boiled down: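 HepG2 cells mixed with RealTime-Glo MT reagents (NanoLuc plus cell-permeant prosubstrate) were seeded at 600 cells/well, incubated 5 h at 37 C/5% CO2, then pinned with compounds in DMSO; nonlytic luminescence tracked viability during 40 h treatment.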
Test [20] in a line: A CellTox Green Cytotoxicity Assay to monitor cytotoxicity in HEK293 cells - 40 hour (AID 1224871). Also: nearly all actives have a fitted effect of over 45% in size. The method, boiled down: as §1

A number with no mark means an inactive call. Records with an inconclusive call do not appear. The source made the active and inactive calls. Unless noted, calls follow the shape of the dose curve; as a rule, active = well fitted curve in the direction sought with a large enough effect in the repeat runs; inconclusive = weak or mixed curves; inactive = no such curve, though single readings can be large; an effect the other way counts as inactive or inconclusive.

Nuclear receptor subfamily 1 group I member 3 (Homo sapiens), sequence (Q14994 whole entry, looked up): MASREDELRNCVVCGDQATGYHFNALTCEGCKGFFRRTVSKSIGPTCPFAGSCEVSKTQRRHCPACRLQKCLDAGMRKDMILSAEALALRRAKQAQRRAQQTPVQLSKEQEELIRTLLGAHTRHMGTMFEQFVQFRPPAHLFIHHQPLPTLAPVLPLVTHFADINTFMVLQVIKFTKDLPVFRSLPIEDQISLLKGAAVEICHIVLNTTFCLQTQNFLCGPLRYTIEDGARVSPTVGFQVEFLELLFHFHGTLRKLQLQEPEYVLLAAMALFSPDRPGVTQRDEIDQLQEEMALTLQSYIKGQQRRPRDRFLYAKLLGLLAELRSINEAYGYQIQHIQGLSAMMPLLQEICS
Luciferin 4-monooxygenase (Photinus pyralis), sequence (P08659 whole entry, looked up): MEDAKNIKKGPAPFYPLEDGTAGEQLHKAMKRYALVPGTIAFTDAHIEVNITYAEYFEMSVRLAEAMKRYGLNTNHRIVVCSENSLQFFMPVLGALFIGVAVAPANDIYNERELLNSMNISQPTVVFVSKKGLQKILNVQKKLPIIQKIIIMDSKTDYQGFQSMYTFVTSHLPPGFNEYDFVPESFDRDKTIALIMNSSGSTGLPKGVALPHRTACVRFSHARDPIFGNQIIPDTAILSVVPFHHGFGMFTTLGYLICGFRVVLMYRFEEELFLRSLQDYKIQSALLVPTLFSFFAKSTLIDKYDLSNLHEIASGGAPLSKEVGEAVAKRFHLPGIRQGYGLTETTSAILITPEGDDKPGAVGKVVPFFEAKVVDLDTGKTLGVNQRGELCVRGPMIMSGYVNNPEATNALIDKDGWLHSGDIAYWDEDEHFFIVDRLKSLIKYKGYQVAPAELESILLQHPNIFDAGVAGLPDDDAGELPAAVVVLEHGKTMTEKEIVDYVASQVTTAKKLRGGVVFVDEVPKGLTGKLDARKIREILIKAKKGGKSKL

Turning to `C[C@H]1C[C@H]2[C@@H]3CCC4=CC(=O)C=C[C@]4(C)[C@H]3C(=O)C[C@]2(C)[C@@]1(O)C(=O)CO`, the Potency result in test [1], in [4], in [5], in [7], in test [8] and in [9] was “inactive” each time. The Potency result in [10], in test [11], in test [14], in [17], in test [19] and in test [20] was “inactive” throughout. The molecule was called inactive in [2], in [3], in test [6], in test [12], in test [13] and in [15]. In addition, the molecule was classed as inactive in test [16] and in test [18].

Take `CCCCCCCCN1CCCC1=O`: the Potency entry in [1], in test [4], in test [7], in [8], in test [10] and in [11] was “inactive” in each case. In addition, the Potency result in [14], in test [17], in [19] and in test [20] was “inactive” throughout. Further, the molecule was classed as inactive in [2], in test [3], in test [6], in [12], in test [15] and in [16]. Also, the outcome in [18] was inactive. For the same molecule, in test [5], the Potency is 30.6 µM (active).

Consider `O=S(=O)(O)c1cccc(S(=O)(=O)O)c1`, for which the Potency result in [1], in test [4], in test [5], in [7], in [8] and in test [9] was “inactive” each time. In addition, the Potency result in test [10], in [11], in [14], in [17], in [19] and in test [20] was “inactive” in each case. Besides, the molecule was called inactive in test [2], in test [3], in test [6], in test [12], in [13] and in [15]. The molecule was classed as inactive in test [16] and in [18].

With `Cc1ncc(COP(=O)(O)O)c(C=O)c1O`, the Potency result in test [1], in [4], in test [5], in test [9], in test [10] and in [11] was “inactive” each time. Moreover, the Potency entry in [17], in test [19] and in test [20] was “inactive” each time. Further, the molecule was classed as inactive in test [2], in test [3], in [6], in [12], in test [13] and in test [16]. Besides, in test [18], the molecule was called inactive.

For the molecule `CC(C)c1ccc2ncccc2c1`, the Potency in [1] is 31.7 µM (active). Moreover, the molecule was called inactive in [2], in [3], in test [6], in test [12], in [13] and in test [15]. Also, the result in [16] and in test [18] was inactive. Also, the Potency result in [4], in [5], in test [7], in test [8], in [10] and in test [11] was “inactive” throughout. Further, the Potency entry in test [14], in test [17] and in test [19] was “inactive” throughout.

As to `NS(=O)(=O)Cc1noc2ccccc12`, the Potency result in [1], in test [4], in [5], in test [7], in [8] and in test [9] was “inactive” in each case. For the same molecule, the Potency entry in test [10], in [11], in [14], in test [17], in test [19] and in [20] was “inactive” each time. For the same molecule, the result in test [2], in test [3], in [6], in test [13], in test [15] and in [16] was inactive. Further, in test [18], the outcome was inactive.

For `N[C@@H](CCC(=O)O)C(=O)O`, the Potency result in test [1], in [4], in [5], in test [9], in test [10] and in [11] was “inactive” in each case. The Potency entry in test [17], in test [19] and in test [20] was “inactive” throughout. Also, the result in test [2], in test [3], in test [6], in test [12], in test [13] and in test [16] was inactive.
